PubChem BioAssay (EPA / NIEHS)
Active and inactive are the calls of the source. How the source made its calls: active means hit-call score of the fitted dose curve at least 0.9, where 1 is the maximum; inactive means score below 0.9.

Assays:
[1] = read-out: Matrix Metallopeptidase 1 (MMP1), MMP1 (gene 4312); test: BSK_hDFCGF_MMP1: BioMAP Diversity Plus: hDFCGF Assay for Matrix Metallopeptidase 1 (MMP1) Biomarker Activity (AID 2283064); settings: primary human foreskin fibroblasts; actives raise or lower the signal
Method in brief: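 Human foreskin fibroblasts exposed to chemical for 24 h; MMP1 detected by ELISA, with DMSO as baseline for bidirectional fitting.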

[2] = read-out: Vascular cell adhesion molecule 1 (VCAM1), VCAM1 (gene 7412); test: BSK_hDFCGF_VCAM1: BioMAP Diversity Plus: hDFCGF Assay for Vascular cell adhesion molecule 1 (VCAM1) Biomarker Activity (AID 2283065); settings: primary human foreskin fibroblasts; actives raise or lower the signal;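 on AC50: VCAM-1 protein level quantified by ELISA after 24 h chemical exposure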
Method in brief: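 Cells are dosed, cultured for 24 h, then VCAM-1 is quantified by ELISA; signal increases and decreases are both fitted relative to DMSO.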

[3] = read-out: Plasminogen activator inhibitor-1 (PAI1), SERPINE1 (gene 5054); test: BSK_hDFCGF_PAI1: BioMAP Diversity Plus: hDFCGF Assay for Plasminogen activator inhibitor-1 (PAI1) Biomarker Activity (AID 2283066); settings: primary human foreskin fibroblasts; actives raise or lower the signal
Method in brief: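 Fibroblasts from human foreskin were treated with test chemical. After 24 h, PAI-1 was measured by ELISA. Activity was fitted in both directions relative to DMSO.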

[4] = read-out: Intercellular Adhesion Molecule 1 (ICAM1), ICAM1 (gene 3383); test: BSK_KF3CT_ICAM1: BioMAP Diversity Plus: KF3CT Assay for Intercellular Adhesion Molecule 1 (ICAM1) Biomarker Activity (AID 2283067); settings: primary human keratinocytes with fibroblasts; actives raise or lower the signal
Method in brief: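 Dose the keratinocyte/fibroblast co-culture, wait 24 h, measure ICAM-1 by ELISA, then fit increases or decreases against DMSO. Cytotoxicity is checked in parallel cultures by SRB total-protein staining.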

[5] = read-out: Interferon-gamma inducible Protein 10 (IP10), CXCL10 (gene 3627); test: BSK_KF3CT_IP10: BioMAP Diversity Plus: KF3CT Assay for Interferon-gamma inducible Protein 10 (IP10) Biomarker Activity (AID 2283068); settings: primary human keratinocytes with fibroblasts; actives raise or lower the signal
Method in brief: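 In a primary skin co-culture of keratinocytes and fibroblasts, IP-10 is quantified by ELISA at 24 h after dosing. SRB staining of parallel wells monitors overt toxicity. Curves are fitted both directions against DMSO.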

[6] = BSK_KF3CT_SRB: Viability Assessment in the BioMAP Diversity Plus: KF3CT Assay (AID 2283069); settings: primary human keratinocytes with fibroblasts;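 further: fitted for both signal gain and loss against DMSO baseline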
Method in brief: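 Overt cytotoxicity is assessed as total protein by sulforhodamine B staining in parallel human skin co-cultures at 24 h after dosing. DMSO serves as negative control and baseline.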

[7] = read-out: Interleukin-1 alpha (IL1a), IL1A (gene 3552); test: BSK_KF3CT_IL1a: BioMAP Diversity Plus: KF3CT Assay for Interleukin-1 alpha (IL1a) Biomarker Activity (AID 2283070); settings: primary human keratinocytes with fibroblasts; actives raise or lower the signal
Method in brief: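 Readout is IL-1a level by ELISA, compared bidirectionally with DMSO as baseline. Cells: human keratinocytes co-cultured with foreskin fibroblasts, harvested 24 h post-dose.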

[8] = read-out: TIMP metallopeptidase inhibitor 2 (TIMP2), TIMP2 (gene 7077); test: BSK_KF3CT_TIMP2: BioMAP Diversity Plus: KF3CT Assay for TIMP metallopeptidase inhibitor 2 (TIMP2) Biomarker Activity (AID 2283071); settings: primary human keratinocytes with fibroblasts; actives raise or lower the signal
Method in brief: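 Chemicals were dosed onto human skin primary co-cultures of keratinocytes and foreskin fibroblasts, and TIMP-2 was measured by ELISA after 24 hours. Activity in either direction was fitted relative to DMSO.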

[9] = read-out: Transforming growth factor beta 1 (TGFb1), TGFB1 (gene 7040); test: BSK_KF3CT_TGFb1: BioMAP Diversity Plus: KF3CT Assay for Transforming growth factor beta 1 (TGFb1) Biomarker Activity (AID 2283072); settings: primary human keratinocytes with fibroblasts; actives raise or lower the signal
Method in brief: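 KF3CT co-culture (keratinocytes + fibroblasts), 24 h exposure → TGF-b1 ELISA → bidirectional fit, DMSO = baseline. Parallel SRB total-protein staining (0.1% SRB, 10% TCA fixation, 560 nm) for cytotoxicity.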

[10] = read-out: C-C motif chemokine 2 (Homo sapiens) (UniProt P13500); test: BSK_KF3CT_MCP1: BioMAP Diversity Plus: KF3CT Assay for Monocyte Chemoattractant Protein 1 (MCP1/CCL2) Biomarker Activity (AID 2283073); settings: primary human keratinocytes with fibroblasts; actives raise or lower the signal
Method in brief: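 Keratinocytes and foreskin fibroblasts were co-cultured, dosed with chemical, and sampled 24 h later. MCP-1 was quantified by ELISA, and the endpoint was analyzed with bidirectional fitting using DMSO as negative control.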

[11] = read-out: Matrix Metallopeptidase 9 (MMP9), MMP9 (gene 4318); test: BSK_KF3CT_MMP9: BioMAP Diversity Plus: KF3CT Assay for Matrix Metallopeptidase 9 (MMP9) Biomarker Activity (AID 2283074); settings: primary human keratinocytes with fibroblasts; actives raise or lower the signal;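 on AC50: MMP9 protein level quantified by ELISA in the co-culture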
Method in brief: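 Values come from bidirectional fitting relative to DMSO of MMP-9 levels, which were measured by ELISA. Measurements were taken 24 h after chemical dosing of a keratinocyte and foreskin fibroblast co-culture.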

[12] = read-out: urokinase plasminogen activator (uPA), PLAU (gene 5328); test: BSK_KF3CT_uPA: BioMAP Diversity Plus: KF3CT Assay for urokinase plasminogen activator (uPA) Biomarker Activity (AID 2283075); settings: primary human keratinocytes with fibroblasts; actives raise or lower the signal
Method in brief: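 Values derive from bidirectional fitting against DMSO controls. Keratinocyte/foreskin fibroblast co-cultures received chemical; 24 h later uPA was detected by ELISA, with SRB total-protein staining in parallel wells for overt cytotoxicity.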

[13] = read-out: CD40, CD40 (gene 958); test: BSK_LPS_CD40: BioMAP Diversity Plus: LPS Assay for CD40 Biomarker Activity (AID 2283076); settings: primary human HUVEC with PBMC; actives raise or lower the signal
Method in brief: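 CD40 signal, measured by ELISA, is fitted in both directions relative to DMSO vehicle. The system is an LPS-driven human vascular primary co-culture of endothelial cells and PBMC, sampled 24 h after compound addition.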

[14] = read-out: E-selectin (Homo sapiens) (UniProt P16581); test: BSK_LPS_Eselectin: BioMAP Diversity Plus: LPS Assay for Eselectin Biomarker Activity (AID 2283077); settings: primary human HUVEC with PBMC; actives raise or lower the signal
Method in brief: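 Signal of E-selectin, detected by ELISA, served as the endpoint; cells were umbilical vein endothelium with PBMC, read 24 h after treatment. DMSO defined baseline, and both increases and decreases were fitted.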

[15] = read-out: Interleukin-8 (IL8), CXCL8 (gene 3576); test: BSK_LPS_IL8: BioMAP Diversity Plus: LPS Assay for Interleukin-8 (IL8) Biomarker Activity (AID 2283078); settings: primary human HUVEC with PBMC; actives raise or lower the signal
Method in brief: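 Endothelial cells and PBMC from human donors are co-cultured, treated with chemicals and LPS, then assayed for IL-8 by ELISA after 24 h. Parallel SRB staining (0.1% SRB after 10% TCA fixation, 560 nm) flags cytotoxicity.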

[16] = BSK_LPS_SRB: Viability Assessment in the BioMAP Diversity Plus: LPS Assay (AID 2283079); settings: primary human HUVEC with PBMC;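 further: total protein by sulforhodamine B absorbance as a cytotoxicity measure; measured one day after compound addition; fitted in both directions against DMSO so loss or gain of signal counts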
Method in brief: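 Overt cytotoxicity was gauged by sulforhodamine B total-protein staining in a primary human vascular endothelial and mononuclear cell co-culture 24 h post-dosing. Activity was fitted in both directions relative to DMSO.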

[17] = read-out: Interleukin-1 alpha (IL1a), IL1A (gene 3552); test: BSK_LPS_IL1a: BioMAP Diversity Plus: LPS Assay for Interleukin-1 alpha (IL1a) Biomarker Activity (AID 2283080); settings: primary human HUVEC with PBMC; actives raise or lower the signal
Method in brief: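 Measured: IL-1 alpha via ELISA at 24 h in LPS-activated human umbilical vein endothelium–PBMC co-culture. Baseline: DMSO, bidirectional fitting.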

[18] = read-out: Monocyte Chemoattractant Protein-1 (MCP1), CCL2 (gene 6347); test: BSK_LPS_MCP1: BioMAP Diversity Plus: LPS Assay for Monocyte Chemoattractant Protein-1 (MCP1) Biomarker Activity (AID 2283081); settings: primary human HUVEC with PBMC; actives raise or lower the signal;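 on AC50: secreted MCP-1 protein quantified by ELISA in culture supernatant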
Method in brief: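 LPS-stimulated HUVEC/PBMC co-culture; chemical, 24 h; MCP-1 by ELISA; bidirectional fit vs DMSO; cytotoxicity via SRB (0.1% stain, 10% TCA fix, 560 nm) in parallel wells.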

[19] = BSK_LPS_PGE2: BioMAP Diversity Plus: LPS Assay for Prostaglandin E2 (PGE2) Biomarker Activity (AID 2283082); settings: primary human HUVEC with PBMC; actives raise or lower the signal;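 on AC50: secreted prostaglandin E2 measured by ELISA in LPS-stimulated co-culture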
Method in brief: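 Compounds were added to the LPS co-culture of endothelium and PBMC, and PGE2 was measured by ELISA after 24 h. Responses in either direction were fitted with DMSO as baseline.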

[20] = read-out: Macrophage colony-stimulating factor (MCSF), CSF1 (gene 1435); test: BSK_LPS_MCSF: BioMAP Diversity Plus: LPS Assay for Macrophage colony-stimulating factor (MCSF) Biomarker Activity (AID 2283083); settings: primary human HUVEC with PBMC; actives raise or lower the signal
Method in brief: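 Compound is added to a human vascular primary co-culture of umbilical vein endothelium and blood mononuclear cells. After 24 h, M-CSF is quantified by ELISA. Signal changes are fitted in both directions against DMSO.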

Measured: AC50

Sequence of E-selectin (Homo sapiens) (P16581 whole entry, looked up): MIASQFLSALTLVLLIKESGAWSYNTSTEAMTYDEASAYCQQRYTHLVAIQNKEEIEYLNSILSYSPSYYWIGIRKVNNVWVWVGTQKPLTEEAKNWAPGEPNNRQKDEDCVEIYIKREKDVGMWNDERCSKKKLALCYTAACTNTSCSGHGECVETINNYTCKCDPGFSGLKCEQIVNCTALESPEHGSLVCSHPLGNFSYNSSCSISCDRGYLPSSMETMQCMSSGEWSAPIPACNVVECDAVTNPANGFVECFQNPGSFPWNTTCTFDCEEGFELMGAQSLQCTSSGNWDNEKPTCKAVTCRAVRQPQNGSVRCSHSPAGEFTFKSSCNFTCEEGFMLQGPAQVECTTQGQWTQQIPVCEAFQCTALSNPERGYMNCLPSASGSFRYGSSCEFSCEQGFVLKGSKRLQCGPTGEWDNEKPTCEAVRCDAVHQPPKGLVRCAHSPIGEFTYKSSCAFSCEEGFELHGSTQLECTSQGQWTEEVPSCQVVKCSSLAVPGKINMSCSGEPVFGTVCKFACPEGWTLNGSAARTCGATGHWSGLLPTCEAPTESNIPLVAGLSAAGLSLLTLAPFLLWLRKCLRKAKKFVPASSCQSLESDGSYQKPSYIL

CCO[Si](CCCNC(N)=O)(OCC)OCC
inactive: all assays above

CC(C)(C)c1cc(/C=C2\SC(N)=NC2=O)cc(C(C)(C)C)c1O
inactive: [4] | [7]
active: [1] 20 µM | [2] 15.6 µM | [3] 20 µM | [5] 9.94 µM | [6] 7.93 µM | [8] 11.5 µM | [9] 12.8 µM | [10] 6.59 µM | [11] 9.79 µM | [12] 12.5 µM | [13] 13 µM | [14] 27.2 µM | [15] 20 µM | [16] 26.4 µM | [17] 11.5 µM | [18] 26.9 µM | [19] 0.186 µM | [20] 16 µM

OC12N=C(c3ccccc3)SC1Cc1cc(Cl)ccc12 (centres undefined)
active: [13] 16.8 µM | [17] 25.3 µM
inactive: all other assays above

Cc1c2ccccc2c(C)c2c1ccc1ccccc12
active: [2] 3.97 µM | [3] 10.1 µM | [13] 15.3 µM | [16] 24.8 µM | [17] 26.8 µM | [18] 25.3 µM | [20] 20 µM
inactive: all other assays above

CC[C@H](NC(=O)c1cc(F)ccc1NS(=O)(=O)c1cccc2cccnc12)c1ccccc1
active: [19] 8.72 µM
inactive: all other assays above

Cc1ccc(C(C)C)cc1
inactive: all assays above

COc1cccc([C@H](O)C2CCN(CCc3ccc(F)cc3)CC2)c1OC
inactive: all assays above

COCC(C)OCC(C)OCC(C)O (centres undefined)
inactive: all assays above

c1ccc(C[n+]2cccc3ccccc32)cc1
not listed: [13]
inactive: all other assays above

O=c1c(-c2ccc(O)cc2)coc2cc(O)cc(O)c12
inactive: [2] | [4] | [5] | [6] | [7] | [8] | [9] | [10] | [12]
active: [1] 15.1 µM | [3] 20 µM | [11] 20 µM | [13] 14.3 µM | [14] 31.7 µM | [15] 20 µM | [16] 12 µM | [17] 16 µM | [18] 17.9 µM | [19] 10 µM | [20] 14.8 µM
